Assay results reported in PubChem BioAssay (NCI).
“And” between values parts separate entries of the source, which are not always exact repeats. Equal entries are not always repeated. About 79,000 compounds went through this panel and 15% of them were active in at least one assay; those are over-represented in the sample as a whole. Values without a mark were called inactive. The source made the active and inactive calls. Cut-off read from the data, not from the text of the source: active = growth inhibition above about 70%; inactive = the rest.

Experiments:
[1] = NCI Yeast Anticancer Drug Screen. Data for the rad50 strain (AID 155);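 note: 0% = growth of vehicle-only cultures of the same strain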; conditions: S. cerevisiae rad50 strain growth inhibition, hits give high values; at 50.0 µM unless noted
Summary of the method: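 Readout: growth inhibition relative to vehicle-treated cultures. Compound exposure was carried out in a genetically defined yeast strain deficient in DNA damage repair.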

[2] = NCI Yeast Anticancer Drug Screen. Data for the mec2-1 strain (AID 157); conditions: S. cerevisiae mec2-1 strain, hits give high values; at 50.0 µM unless noted
Summary of the method: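 Growth inhibition is read against vehicle-treated controls after compound exposure of the mec2-1 yeast strain, which is defective in DNA damage repair or cell cycle control.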

[3] = NCI Yeast Anticancer Drug Screen. Data for the sgs1 mgt1 strain (AID 161);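 note: 0% = growth of cultures given vehicle only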; conditions: S. cerevisiae sgs1 mgt1 strain, hits give high values; at 50.0 µM unless noted
Summary of the method: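 This yeast growth screen uses a strain with defined DNA-repair lesions; compound-treated growth is compared with vehicle-treated growth.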

[4] = NCI Yeast Anticancer Drug Screen. Data for the cln2 rad14 strain (AID 165);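 note: 0% = growth equal to vehicle treated cultures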; conditions: S. cerevisiae cln2 rad14 strain, hits give high values; at 50.0 µM unless noted
Summary of the method: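 Growth inhibition, relative to vehicle-treated controls, is the read-out. The test organism is a yeast strain with defined genetic alterations, cln2 rad14.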

[5] = NCI Yeast Anticancer Drug Screen. Data for the bub3 strain (AID 167); conditions: S. cerevisiae bub3 mutant strain, hits give high values; at 50.0 µM unless noted
Summary of the method: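 Readout: yeast growth inhibition, expressed relative to vehicle-only wells. The test organism is a mutant strain from a panel with lesions in DNA repair or checkpoint genes.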

[6] = NCI Yeast Anticancer Drug Screen. Data for the mlh1 rad18 strain (AID 175); conditions: S. cerevisiae mlh1 rad18 strain growth inhibition, hits give high values; at 50.0 µM unless noted
Summary of the method: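 Cells of a genetically altered yeast strain, deficient in DNA damage repair, were treated with compound. Their growth was then compared with that of vehicle-treated cultures to give inhibition.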

SMILES	growth inhibition [1]	growth inhibition [2]	growth inhibition [3]	growth inhibition [4]	growth inhibition [5]	growth inhibition [6]
Nc1nc(N)c2ncn(Cc3ccccc3)c2n1	-41.2%	-34.4%	-9.95%	-14.1%	-16.1%	-13.9%
COc1cc(C)cc(C(=O)O)c1	-1.85%	-3.5%	7.3%	-52.4%	-10%	-2.7%
CS(=O)(=O)OCCN(CCOS(C)(=O)=O)c1ccc([N+](=O)[O-])cc1[N+](=O)[O-]	22.6%	-5.8%	-0.2%	24.8%	-3.95%	13.6%
CC(C)OC(=S)SC1CCCCC1=O (stereo unspecified)	-0.45%	-8.1%	-4.35%	-66.2%	-6.2%	-8.25%
CCOC(=O)N1CCN(C(=O)CC(C)=O)CC1	2.35%	-32.5%	-0.15%	19.1%	4.45%	16.6%
CCOC(=O)CSCC(C)C(=O)OC (stereo unspecified)	-0.3%	-0.5%	-2.7%	7.2%	2.5%	2.25%
O=CC(=O)O	28.1%	-19.6%	15.7%	13.7%	26.6%	25.7%
COc1ccc(/C=C(\C(=O)OCC(C)C)c2ccc(OC)c(OC)c2)cc1OC	2.6%	-17.1%	8.5%	-6.15%	-7.2%	16.4%
COC(=O)C(NC(=O)c1ccccc1)C(c1ccc(Cl)cc1)P(=O)(OC)OC (stereo unspecified)	-19.6%	-1%	12%	22.2%	-7.85%	-17.9%
COc1cc(C)c(C)c(OC(=O)c2c(C)c(C)c(OC)c(C)c2OC)c1C	10.3%	-17.1%	11.3%	8.9%	23.6%	16.1%
CCCCNC(=S)Nn1c(-c2ccccc2)nc2ccccc2c1=O	18.6%	-43%	-20.8%	-37.5%	-31.9%	0.9%
CC/C=C/C(=O)CC(O)(C(F)(F)F)C(F)(F)F	-30.9%	9.1%	12.5%	-20.9%	-29.8%	-20.8%
Cc1ccnc(NC(=O)CCc2ccccc2)c1	-11.8%	-16.8%	-10.3%	-31.7%	-13.2%	-5.85%
COc1ccc(-c2cccc(C(=O)O)c2C(=O)O)cc1OC	6.1%	20.8%	0.4%	-17.2%	-7.4%	-10.1%
CCC(C(N)=O)c1ccccc1 (stereo unspecified)	-16.3%	-5.65%	13.9%	-6.75%	-3.9%	-3.6%
O=C1CSC(c2cc([N+](=O)[O-])ccc2Cl)N1c1nncs1 (stereo unspecified)	22.1%	15.6%	37.2%	19.1%	21.7%	28.4%
Cc1ccc(/C=C/C(=O)C(C)CN(C)C)cc1C (stereo unspecified)	-1%	-15.4%	26.1%	0.95%	0.3%	9.65%
Cc1ccc(C2=CC=C(c3ccccc3)C2)cc1	-22.1%	5.8%	-24.1%	58.6%	4.4%	36.6%
Cc1ccc2oc3c(ccc(=O)n3C)c(=O)c2c1	28.6%	7.1%	-17.6%	-22.1%	-35.5%	-59.3%
C#CC1(O)C2CCc3cc(OC)ccc3C2CCC1(C)C(=O)OC (stereo unspecified)	10.8%	-0.2%	4.05%	6.85%	-11.9%	-11.6%
C/C(CC(C)C)=N/O	3.75% and -12.1%	-3.25% and -4.35%	-17.5% and -5.85%	-23.2% and -20.5%	-0.4% and 3%	11.8% and 9.05%

SMILES	growth inhibition [1]	growth inhibition [2]	growth inhibition [3]	growth inhibition [4]	growth inhibition [5]	growth inhibition [6]
O=C(O)Cc1cc(=O)oc2ccccc12	7.4%	-12.3%	8.2%	-15.8%	-6.8%	8.75%
N#CCCCCCOCCOCCOCCOCCOCCCCCC#N	12.8%	12.9%	-10.2%	12.7%	-1.75%	18.6%
N=C1OCCN1/N=C/c1ccc([N+](=O)[O-])o1	33.4%	-2.3%	66.8%	-3.5%	20.6%	52.2%
COC(=O)c1ccccc1NS(=O)(=O)c1ccc(Cl)cc1	42.2%	66.1%	75.7% (active)	47.8%	93% (active)	82.2% (active)
ClCCOC1CCCCO1 (stereo unspecified)	-19%	-15.2%	-13.6%	6.2%	-5.4%	-5.15%
CNC(=O)C(C)NC(=O)C(Cc1ccccc1)NC(=O)c1ccccc1 (stereo unspecified)	-33%	-52.7%	-6.45%	15.4%	5.2%	-11.7%
CC(=O)OC1CCC2(C)C(CCC3C2C(=O)C(OC(C)=O)C2(C)C3CC3OC4(CCC(C)CO4)C(C)C32)C1 (stereo unspecified)	-10.5%	-19.9%	-11.2%	3.6%	-23.9%	-6.9%
O=C(/C=C/c1ccccc1)c1ccc(I)cc1	11.7%	-1.25%	9.6%	-8.2%	5.25%	1.5%
CC(=O)Oc1ccc(Cc2ccccc2)cc1	47%	33.5%	48.2%	-49.2%	32.9%	49.1%
NC(N)=NC(N)=Nc1ccc(S(=O)(=O)O)cc1	-4.7%	-26.9%	-47%	-22.7%	-29.6%	-11.8%
CC(O[Si](C)(C)C)C1C=CC(C)n2c(=O)n(-c3ccccc3)c(=O)n21 (stereo unspecified)	4.65%	-26.6%	-34.3%	-7.6%	-55.6%	-18.2%
C=C1C(=O)OCC1C(=O)OCC (stereo unspecified)	9.35%	7.7%	-0.35%	3.35%	-24.8%	14.2%
Cc1ccc(N2CC(=O)N3CCCC(C)N3C(=O)C2)cc1 (stereo unspecified)	26%	8.85%	14.8%	15.8%	7.05%	10.4%
O=[N+]([O-])c1ccc(/C=N/Nc2nnc3c4ccccc4c4ncccc4c3n2)o1	-20.8%	-14.6%	-23.6%	-29.8%	-33.8%	16.9%
CC(C)(C)C(=O)OCC1CCC(n2cnc3c(=O)[nH]c(N)nc32)O1 (stereo unspecified)	34.3%	2.3%	-3.65%	3.05%	-2.25%	25.7%
CC1=C(C(=O)OC(C)(C)C)C(c2ccc([N+](=O)[O-])cc2)C(C(=O)OC(C)(C)C)=C(C)N1	0.2%	-4.9%	3.85%	12.2%	-12.8%	15.4%
CCOc1ccc(NC(=O)C(=O)CC(=O)c2c(C)n([O-])c3ccccc3[n+]2=O)cc1	-5.95%	3.8%	-34.5%	7.2%	0.1%	-10.8%
COc1ccc(/C=N/NC(=S)NN)cc1	-6.6%	9.1%	13%	-18.9%	33.6%	13.2%
CCCCCCCCCC(=O)Oc1cccc2c1CC(C[Se]c1ccccc1)C(=O)O2 (stereo unspecified)	2.1%	-0.3%	-0.85%	-3.05%	-2.05%	5.7%
CN(C)CCC(=O)C(=Cc1ccc(Cl)c(Cl)c1)C(=O)CCN(C)C	93.2% (active)	97.7% (active)	95% (active)	79.8% (active)	97.8% (active)	98% (active)
